A selection: hits, their analogues and other compounds. The true share with any hit is near 21%.
Shiga toxin inh: Shiga toxin inhibition | inhibition, % at 38.7 µM | actives 9.2% (n = 290,000) | Vero cells, Shiga toxin protein synthesis inhibition reporter | AID 2315; in the data active = inhibition mostly above about 28%, no sharp cut-off; inactive = mostly below about 43%; note: 0% is about no effect
Pf growth 96h: inhibits malaria parasite growth, 96 h; actives 6.9% (n = 320,000); AID 504834; Potency, µM (titrated, usually from 28.7 µM), inactives show at the top dose activity change, negative = inhibition, most hits filed as inhibitors; P. falciparum luciferase reporter growth, 96 h; note: potency is the fitted concentration of half-maximal effect; % is set by controls: 0 for no effect and ±100 for the full control effect
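Parasite growth measured via integrated firefly luciferase reporter in P. falciparum. Infected erythrocytes at 2% hematocrit, 0.05% parasitemia final were treated 96 hours at 37 C under 5% CO2, and luminescence was read.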
Pf growth 48h: inhibits P. falciparum growth in the first generation, 48 h; P. falciparum luciferase growth in erythrocytes, 48 h; Potency, µM (highest dose often 28.7 µM), inactives show top-dose activity change, negative = inhibition, hits mostly inhibitors; actives 5.9% (n = 310,000); AID 504832; note: potency is the fitted concentration of half-maximal effect; % is set by controls: 0 for no effect and ±100 for the full control effect
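Compounds are pin-transferred into medium, infected erythrocytes (2% hematocrit, 0.1% parasitemia final) are added, and plates sit one parasite generation at 37 C in 5% CO2. Detection reagent is then added and luminescence measured.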
CHX counter: counter-screen hit for Shiga toxin inhibitors, cycloheximide; actives 12% (n = 300,000); max response, %; cell reporter, cycloheximide protein synthesis inhibition counterscreen; in the data active = max response mostly above about 13%, no sharp cut-off; inactive = mostly below about 14%; note: read at 38.3 µM for the half of the compounds with a filed dose; 0% is about no effect
Active calls of the source: *; i = inactive; ? = inconclusive; . = not tested or not shown; [ ] = another dose, or the depositor's remark. Unless noted, calls come from the whole dose curve; as a rule, active = well fitted inhibition curve with a large enough effect; inconclusive = small, poorly fitted or top-dose-only effect, or another doubt; inactive = no such curve, though single readings can be large or run the other way.

SMILES | Shiga toxin inh | Pf growth 96h | Pf growth 48h | CHX counter
COC(=O)CNC(c1ccccc1)c1cc(Br)ccc1N (configuration not stated) | 14.3 | 24.4% | 8.1% | -0.4
CCCN1CCC(NC(=O)CC2C(=O)NCCN2Cc2cccc(OC)c2)CC1 (configuration not stated) | -10.9 | ? | -0.4% | 4.6
CCC(C)c1ccc(NC(=O)Nc2cnccn2)cc1 (configuration not stated) | 86.9* | 54.6% | ? | 74.4*
COc1ccc(N2CCN(C(=O)COC(=O)CCc3ccccc3OC)CC2)cc1 | . | -7.8% | -7.2% | .
COc1cccc(CC(=O)OC(C)C(=O)Nc2ncc(Cl)cc2Cl)c1 (configuration not stated) | . | 7.6% | 22.3% | .
O=C(COC(=O)Cn1[nH]c(=O)c2ccccc2c1=O)NNC(=O)c1ccc(Br)cc1 | . | -1.5% | 3.1% | .
CC(C)(C)C(=O)N1CCn2c1nc1ccccc12 | 23.2 | 2.62µM* | 7.1% | 9.1
O=C(COc1ccccc1Cl)c1ccc[nH]1 | 57.1 | 111.6% | 114.4% | 30.4*
O=C(N1CCOCC1)N(Cc1cccs1)C1CCCC1 | -13.4 | 7.38µM* | -7.1% | -3.1
O=C(CCc1ccc(S(=O)(=O)NCc2ccccc2)cc1)NCc1ccc2c(c1)OCO2 | -17.0 | . | -4.2% | 1.7
COc1ccccc1CCC(=O)N(C)CC(=O)Nc1ccc(F)cc1 | -38.6 | ? | ? | -1.5
CCN(CC)S(=O)(=O)c1ccc(=O)[nH]c1 | 14.1 | 14.9% | 16.9% | 4.8
O=c1[nH]cnc2scc(C3COc4ccccc4O3)c12 (configuration not stated) | -3.4 | 1.7% | 53.7% | 13.8*
O=C(OCc1ccc(COC(=O)c2ccccn2)cc1)c1ccccn1 | 66.3* | . | 18.8% | 29.7*
CCN(CC)CCOCCOC(=O)C(CC)(CC)c1ccccc1 | -3.6 | -0.1% | -7.2% | -3.6
COc1ccc(C(=O)NC(=O)Nc2ncccc2C)cc1 | 88.0* | 122.9% | . | 40.4*
COc1cccc(OCC(=O)NNC(=S)Nc2ccc(Cl)cc2Cl)c1 | 12.1 | 37.3% | -7.0% | 3.3
O=S(=O)(Nc1ccc(N2CCOCC2)cc1)c1c(F)cc(F)cc1Br | -15.5 | 3.9% | -14.8% | -3.5
CCCC(=O)NC(c1cccs1)c1cc([N+](=O)[O-])c2cccnc2c1O (configuration not stated) | 14.8 | 146.8% | ? | -1.2
Cc1ccc(-c2cc(C(=O)N/N=C/c3ccc(F)cc3)n[nH]2)o1 | -5.9 | ? | -1.1% | 10.2
O=C(Nc1ccc(-c2csc(Nc3cccc(C(F)(F)F)c3)n2)cc1)c1cc([N+](=O)[O-])cc(C(F)(F)F)c1 | -4.1 | 0.465µM* | 0.828µM* | -9.5
COc1ccc(S(=O)(=O)N2CCCCC2)cc1NC(=O)c1ccc(C)cc1 | . | 44.3% | 19.8% | .
Cc1cc(Nc2cccc(C(F)(F)F)c2)n2nc(C)nc2n1 | -11.0 | 0.0% | ? | -2.5
O=C1C(C=NCc2ccncc2)=C(O)c2ccccc21 | 102.5 | . | 9.7% | 49.4*
CN(C)c1ccc(/C=N\NC(=O)c2csnn2)cc1 | 32.5* | 154.0% | 285.8% | 18.1*
SMILES | Shiga toxin inh | Pf growth 96h | Pf growth 48h | CHX counter
C=CCn1c(SCC(=O)N(CCOC)c2c(N)n(CCCC)c(=O)[nH]c2=O)nnc1-c1ccc(Cl)cc1 | . | -4.0% | -25.2% | .
CCC1Oc2ccccc2N(CC(=O)Nc2ccccc2OC)C1=O (configuration not stated) | 40.8 | 201.9% | -9.8% | 2.5
Cc1cnc(NC(=O)Cc2ccc(C)c(C)c2)s1 | 47.3* | -23.2% | 0.0% | 20.1*
O=C(O)c1ccc2c(c1)C(=O)N(c1cccc(C(=O)/C=C/c3ccccc3)c1)C2=O | 52.5* | i | 37.2% | 28.4*
O=C(Nc1cc(Cl)ccc1F)C1=COCCO1 | . | 105.6% | 51.2% | .
O=C(CN1CCCCCC1)Nc1cccc(Br)c1 | -10.9 | 58.1% | -1.3% | -1.2
Cc1cccc(Nc2nc3ccccc3s2)c1C | 99.5* | 111.5% | 240.1% | 49.2*
CCN(CC)S(=O)(=O)c1ccc(-c2csc(C)n2)cc1 | 21.1 | ? | 36.4% | 6.7
CCN1C(=O)[C@H]2[C@@H](c3ccc(-c4cccc(Cl)c4)c(OC)c3)N[C@@](Cc3ccccc3)(C(=O)OC)[C@H]2C1=O | . | 0.415µM* | 2.08µM* | .
Cc1ccc(SCCC(=O)N(C)C)cc1 | 22.9 | 0.9% | 57.3% | 17.0*
COc1cc(CCCN2CCNC[C@@H]2Cc2ccccc2)cc(OC)c1OC | . | 44.6% | ? | .
Cc1ccccc1OCC(=O)NCC1CCCO1 (configuration not stated) | 66.8 | ? | 7.3% | 1.1
Cc1cccc(Cl)c1NC(=O)N1CCCN(c2nc3ccc(Cl)cc3s2)CC1 | 43.8* | ? | ? | 24.5*
Cc1cc(Cl)c(S(N)(=O)=O)cc1OCC(=O)NC1CCCCC1 | -13.5 | -18.0% | 41.4% | 1.0
COc1ccc(-c2cc(C(=O)N3CCOCC3)c3cc(C)ccc3n2)cc1 | 43.8 | . | 23.1% | 8.8
c1ccc(SCCN2CCN(c3ccccc3)CC2)cc1 | 44.9 | -13.2% | 29.4% | 12.8*
Cc1cc(OCC(=O)N2CCN(c3ccccn3)CC2)c(C)cc1Br | -35.0 | ? | 15.1% | -1.6
COC1CCCN(C(=O)c2ccc(OC3CCN(S(=O)(=O)N(C)C)CC3)cc2)C1 (configuration not stated) | 9.5 | ? | -8.8% | -0.6
CN(C)S(=O)(=O)c1ccc(C(=O)OCC2COC(C)(C)O2)cc1 (configuration not stated) | 23.5 | 14.2% | 8.5% | -8.8
Cc1nc2ccccc2c(=O)n1Nc1cccc(Cl)c1 | 20.0 | 5.86µM* | 2.94µM* | -4.7
CCCn1cnc2scc(-c3ccc(OC)cc3)c2c1=O | . | -12.0% | -13.2% | 6.9
Cc1ccc(N(CC(=O)NC2CCCC2)C(=O)c2c(C)noc2C)cc1C | -2.0 | . | 14.9% | 11.8
O=C(NCC1CCCO1)c1cnc(Cl)c(Cl)c1 (configuration not stated) | -1.4 | 5.0% | ? | 2.3
COc1ccc(-n2nc(C(=O)NCC(=O)NCCN(C)C)c3ccccc3c2=O)cc1 | -11.2 | 37.6% | . | -3.7
CC(=O)c1ccc(S(=O)(=O)N2CCCC2)cc1 | 81.8* | . | 7.5% | 43.0*
SMILES | Shiga toxin inh | Pf growth 96h | Pf growth 48h | CHX counter
CCOc1ccc2nc(NC(=O)CSc3nc(SC)ns3)sc2c1 | 70.3* | 91.1% | ? | 55.3*
Cc1noc(C)c1C(=O)OCC(=O)NCc1ccc(Cl)cc1 | . | 15.9% | -9.7% | .
CCOc1ccccc1C=Nc1ccccc1C(=O)Nc1ccccc1 | 68.4* | 71.2% | 9.8% | 16.1*
CCOc1cccc(C2C(C(=O)c3ccco3)=C(O)C(=O)N2Cc2ccncc2)c1 (configuration not stated) | 12.2 | 2.62µM* | 5.1% | 16.9*
COc1ccc(/C=N/NC(=O)CCn2nnc3ccccc32)cc1 | 53.3* | 22.0% | 1.5% | 20.3*
O=C(NCCOc1ccc(Cl)cc1)c1ccco1 | 10.8 | 2.08µM* | -3.3% | 1.7
COc1ccc(NC(=O)CCCn2cnc3ccccc3c2=O)c(OC)c1 | -2.7 | -13.4% | . | -1.6
Cc1ccccc1Nc1nc(N)nc(COC(=O)c2cccc(S(=O)(=O)NCc3ccccc3)c2)n1 | -2.5 | 13.1µM* | ? | -3.0
Cc1ccc2nsnc2c1NC(=O)c1cncc(Br)c1 | 24.6 | 14.3% | -5.6% | 8.8
Cc1c(C)n(CCO)c2ncnc(Nc3ccc(F)cc3)c12 | 68.7* | 34.7% | -14.5%[0.00184 µM] | 17.6
CCOC(=O)c1cnc2ccc(OCC)cc2c1N1CCN(C)CC1 | 15.1 | 0.0% | 8.28µM* | -0.6

Compound activity: PubChem BioAssay, National Center for Advancing Translational Sciences (NCATS)
